High-throughput results as filed in PubChem.
This is a sample that favours compounds with a hit; in the whole collection about 2.5% have one here.
Caspase-7 inhib: qHTS Assay for Allosteric/Competitive Inhibitors of Caspase-7; P55210; actives 0.02% (n = 75,000); recombinant caspase-7, Ac-DEVD-AFC fluorescence rate; AID 889, 2007; Potency, µM (top dose mostly 57.5 µM), without a hit: at the highest dose activity change, negative = inhibition, hits mostly inhibitors; active = well fitted inhibition curve with a large enough effect in the main read-out, with a control signal flat, not every such curve was filed as active; inconclusive = small, poorly fitted or top-dose-only effect, or a change in a side signal; note: % of control where 0% means no effect
p53ts 32C kill: qHTS Screen for Compounds that Selectively Target Cancer Cells with p53 Mutations: Cytotoxicity of p53ts Cells at the Permissive Temperature; actives 0.93% (n = 130,000); Potency, µM (top dose mostly 46.1 µM), without a hit: top-dose activity change, negative = cytotoxicity, hits mostly cytotoxic; H1299-p53A138V at 32C, ATP luminescence viability, 24 h;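 note: 0% = DMSO and -100% = full killing by reference compound; nearly all actives have a fitted effect of over 55% in size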
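H1299-p53 A138V cells (temperature-sensitive p53) exposed 24 h to up to 46 uM compound at 32C, where p53 is wild-type in conformation. Viability read as ATP luminescence and normalised to DMSO and 100 uM tamoxifen. AC50 fitted with the Hill equation.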
Casp1 inh: qHTS Assay for Allosteric/Competitive Inhibitors of Caspase-1. AID 900, 2007. Potency, µM (doses to about 57.5 µM), for inactives: at the highest dose activity change, negative = inhibition, most hits filed as inhibitors. P29466. Caspase-1 enzyme, Ac-WEHD-AFC fluorogenic rate. actives 0.03% (n = 75,000);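 note: plate controls were vehicle for no effect and no substrate for full effect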
p53ts 39C tox: qHTS Screen for Compounds that Selectively Target Cancer Cells with p53 Mutations: Cytotoxicity of p53ts Cells at the Nonpermissive Temperature | AID 902, 2007 | Potency, µM (doses to about 46.1 µM), for inactives: top-dose activity change, negative = cell killing, most hits filed as cytotoxic | actives 1.5% (n = 130,000) | H1299-p53A138V viability at 39C, ATP luminescence, 24 h; note: % is set by controls: 0 for no effect and ±100 for the full control effect; nearly all actives have a fitted effect of over 55% in size
IkB sig inh: IkB Signaling. ABC-DLBCL IkBa-CBG/CBR dual luciferase ratio, 4 h; response scale: scaled: untreated 0%, proteasome inhibitor 100%. actives 0.04% (n = 110,000). Potency, µM (top dose mostly 57.1 µM), without a hit: at the highest dose IkBa stabilization activation. AID 445, 2006; active = well fitted curve in the direction sought with a large enough effect in the signal ratio, not every such curve was filed as active; inconclusive = small, poorly fitted or top-dose-only effect, or a change in a side signal; the % refers to the signal ratio;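 note: the direction sought is a rising ratio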
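Curves were fitted separately to fusion (green), unfused (red) and ratio luminescence, then classed by r2, magnitude and activity. Cells: OCI-Ly3, 4 h compound plus doxycycline at 37C; 10 uM MG-132 defined full response.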
Luciferase inh: qHTS Assay for Inhibitors of Firefly Luciferase | Luciferin 4-monooxygenase (Photinus pyralis), P08659 | purified firefly luciferase, luminescence, 8 min | Potency, µM (series often up to 57.1 µM), for inactives: top-dose activity change, negative = inhibition, most hits filed as inhibitors | actives 2.2% (n = 72,000) | AID 411, 2009; note: % is set by controls: 0 for no effect and ±100 for the full control effect; nearly all actives have a fitted effect of over 40% in size
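Here, luciferase activity is measured as luminescence following an 8 min room-temperature reaction at 10 uM ATP, pH 7.2. Every library sample is titrated.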
* marks the source's active call; other numbers are inactive results; [ ] = dose if it differs, or a comment. Unless noted, calls come from the whole dose curve; as a rule, active = well fitted curve in the direction sought with a large enough effect; inconclusive = small, poorly fitted or top-dose-only effect, or another doubt; inactive = no such curve, though single readings can be large; an effect the other way counts as inactive or inconclusive. Potency is the fitted concentration of half-maximal effect.

`CCCCN(CC)CCCNC(=O)c1ccc2c(c1)N(Cc1ccc(C)cc1)C(=O)c1ccccc1S2` gave p53ts 32C kill inconclusive, p53ts 39C tox 13µM* and IkB sig inh 0%.
For COC(=O)c1cc2oc3ccccc3c2n1CC(=O)Nc1ccc(OC)c(OC)c1OC the results were p53ts 32C kill -20%, p53ts 39C tox -29% and IkB sig inh -2%.
`O=[N+]([O-])c1cc(Cc2cc([N+](=O)[O-])c3cccnc3c2O)c(O)c2ncccc12` gave Caspase-7 inhib -18%[11.5 µM], p53ts 32C kill -10%[9.22 µM], Casp1 inh inconclusive, p53ts 39C tox -11%[9.22 µM], IkB sig inh 5µM* and Luciferase inh 0%[11.4 µM].
Screening Cc1ccc(NC(=O)Cn2cc(C(=O)C3CC3)c3ccccc32)cc1 returned p53ts 32C kill 2%, p53ts 39C tox 9% and IkB sig inh -1%.
For COc1cccc(-c2cc(C(=O)Nn3cnnc3)c3ccccc3n2)c1 the results were Caspase-7 inhib -2%, p53ts 32C kill 4µM*, Casp1 inh 0%, p53ts 39C tox 5µM*, IkB sig inh 4% and Luciferase inh 3.2µM*.
Screening CCc1nc2sc3c(c2c(=O)n1N)CCC3 returned Caspase-7 inhib 1%, p53ts 32C kill 16%, Casp1 inh -2%, p53ts 39C tox 2%, IkB sig inh -2% and Luciferase inh 3%.
Screening CCCc1nn2c(C)c(-c3ccccc3)nc2s1 returned p53ts 32C kill 6.3µM*, p53ts 39C tox 10µM* and IkB sig inh 13%.
Cc1nnc(NC(=O)CSc2nnc(Cc3cccn3C)n2-c2cccc(C)c2C)s1 was read as Caspase-7 inhib 0%, p53ts 32C kill -4%, Casp1 inh -2%, p53ts 39C tox 7%, IkB sig inh 2% and Luciferase inh 2%.
Screening Cc1ccc(CNC(=O)Nc2ccccc2)cc1 returned Caspase-7 inhib 6%, p53ts 32C kill inconclusive, Casp1 inh 0%, p53ts 39C tox inconclusive, IkB sig inh 2% and Luciferase inh 13µM*.
Cc1ccc2scc(N3CCCCC3C)c(=O)c2c1 (configuration not stated) was read as p53ts 32C kill 10µM*, p53ts 39C tox 6.3µM* and IkB sig inh 6%.
CCc1cccc(C)c1NC(=O)Cn1nc(C)n2cccc2c1=O was read as p53ts 32C kill -4%, p53ts 39C tox 13µM* and IkB sig inh inconclusive.
Screening COc1ccccc1Cn1c(-c2ccco2)nc2nc3ccccc3nc21 returned Caspase-7 inhib -8%, p53ts 32C kill -9%, Casp1 inh -9%, p53ts 39C tox -13%, IkB sig inh 6% and Luciferase inh 3.2µM*.
Screening Cc1ccn2c(=O)c(C(=O)NCc3ccccc3Cl)c(O)nc2c1 returned p53ts 32C kill 0%, p53ts 39C tox 17% and IkB sig inh -1%.
Screening Oc1c(C(c2ccccc2F)N2CCCCC2)sc2nc(-c3ccco3)nn12 (configuration not stated) returned p53ts 32C kill -6%, p53ts 39C tox -8% and IkB sig inh -2%.
For Cc1ccc(-c2cn3nc(N4CCC(C(=O)Nc5ccccc5C)CC4)sc3n2)cc1 the results were p53ts 32C kill 2%.
COc1ccc(-c2cc(C(=O)N3CCOCC3)c3cc(C)ccc3n2)cc1 was read as Caspase-7 inhib -1%, p53ts 32C kill -12%, Casp1 inh -4%, p53ts 39C tox -17%, IkB sig inh -4% and Luciferase inh inconclusive.
Screening Cc1nc2c(C(=O)NC(C)c3ccccc3)cnn2c(C)c1Cc1ccccc1 (configuration not stated) returned p53ts 32C kill inconclusive, p53ts 39C tox 20µM* and IkB sig inh inconclusive.
CC1(C)CC(=O)c2cnc(NC(=O)CCc3ccccc3)nc2C1 was read as Caspase-7 inhib -2%, p53ts 32C kill 11%, Casp1 inh 0%, p53ts 39C tox 1%, IkB sig inh -4% and Luciferase inh -2%.
`Cc1nn(C(C)C(=O)N2CCCCC2)c(=O)c2c1sc1ccccc12` (configuration not stated) gave Caspase-7 inhib 1%, p53ts 32C kill 5%, Casp1 inh -1% and p53ts 39C tox 2%.
NC(=O)/C(=C\c1ccncc1)c1cccc2ccccc12 was read as Caspase-7 inhib 1%[11.5 µM], p53ts 32C kill 5%[9.22 µM], Casp1 inh -3%[11.5 µM], p53ts 39C tox 1%[9.22 µM], IkB sig inh -2%[11.4 µM] and Luciferase inh 0%[11.4 µM].
Screening c1ccc(-c2cn3c4c(sc3n2)CCCC4)cc1 returned Caspase-7 inhib 8%, p53ts 32C kill 1µM*, Casp1 inh -5%, p53ts 39C tox 0.63µM*, IkB sig inh inconclusive and Luciferase inh 0.4µM*.
Oc1ccc(-c2csc(NCc3ccco3)n2)cc1 was read as Caspase-7 inhib -2%, p53ts 32C kill -3%, Casp1 inh -2%, p53ts 39C tox -30%, IkB sig inh 1% and Luciferase inh 25µM*.
For CCc1ccc(C(=O)c2cn(CC(=O)Nc3ccc(Cl)cc3)c3cc4c(cc3c2=O)OCO4)cc1 the results were p53ts 32C kill 11%, p53ts 39C tox -19% and IkB sig inh inconclusive.
For Cc1ccc2nc(-c3cccnc3)oc2c1 the results were Caspase-7 inhib 0%, p53ts 32C kill inconclusive, Casp1 inh 0%, p53ts 39C tox inconclusive, IkB sig inh -2% and Luciferase inh 25µM*.
Screening CCc1ccc(C2=CC(c3c(F)cccc3Cl)n3c(nc4ccccc43)N2)cc1 (configuration not stated) returned p53ts 32C kill inconclusive, p53ts 39C tox inconclusive and IkB sig inh 7%.
Screening CC1CCN(CCNC(=O)CN(C)S(=O)(=O)c2cccc3nsnc23)CC1 returned Caspase-7 inhib 0%, p53ts 32C kill 17%, Casp1 inh 1%, p53ts 39C tox -6%, IkB sig inh 0% and Luciferase inh 0%.
For O=c1c2[nH]c3ccccc3c2ncn1Cc1ccccn1 the results were Caspase-7 inhib -1%, p53ts 32C kill -22%, Casp1 inh 1%, p53ts 39C tox -16%, IkB sig inh 1% and Luciferase inh 0%.
O=c1cc(-c2ccccc2)[nH]n1-c1nc2ccccc2s1 was read as Caspase-7 inhib -1%, p53ts 32C kill inconclusive, Casp1 inh -2%, p53ts 39C tox inconclusive, IkB sig inh inconclusive and Luciferase inh -11%.
COc1ccc(C(=O)COC(=O)c2cccc(NC(=O)c3ccc(OC)c(OC)c3)c2)cc1 was read as p53ts 32C kill inconclusive, p53ts 39C tox 16µM* and IkB sig inh inconclusive.
